In all, about 220,000 compounds went through this assay and about 2,000 (0.91%) were called active. Not shown: some 2% with an inconclusive outcome. A selection follows. Measured potencies and affinities stand elsewhere. Values without a mark were called inactive. Cut-off read from the data, not from the text of the source: inconclusive = inhibition above about 80% without an active follow-up result; inactive = below that; test concentration not stated here.
Assay: M. tuberculosis H37Rv growth inhibitors, H37Rv strain (AID 1626);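 note: bacteria incubated seven days before Alamar blue readout; 0% = bacteria only wells and 100% = bacteria with antibiotic wells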
Conditions: active compounds read high, concentration not given here

| Structure (SMILES) | inhibition |
| --- | --- |
| CCO[C@@H]1OC(C(=O)Nc2ccccc2)=C[C@H](c2ccc(C(F)(F)F)cc2)[C@H]1CCCO | 3.16% |
| Cc1occc1-c1nnc(SCC(=O)c2c(N)n(Cc3ccccc3)c(=O)n(C)c2=O)n1C | 4.82% |
| CCCC(=O)Nc1ccc(C(=O)NN=C(C2CC2)C2CC2)cc1 | -2.7% |
| CCCSc1nnc(CSc2nc3nc(C)cc(C)n3n2)o1 | -11.4% |
| CCCCSc1nnc(CSc2nc3nc(C)cc(C)n3n2)o1 | 8.33% |
| Cc1cc2nc(N)sc2cc1[N+](=O)[O-] | -4.98% |
| COc1ccc(/C=C/c2nc(-c3ccccc3O)n(-c3ccccc3)n2)cc1 | -4.12% |
| Oc1ccc(/C=C/c2nc(-c3ccccc3O)n(-c3ccccc3)n2)cc1 | 21.6% |
| O=C(Nc1ccc(Nc2ccncc2)cc1)c1ccc([N+](=O)[O-])cc1 | -0.61% |
| O=C(Nc1ccc(Nc2ccncc2)cc1)c1ccc(Nc2ccnc3ccc([N+](=O)[O-])cc23)cc1 | -3.41% |
| COc1ccc(-c2nc(-c3cccc(C)c3)nc(N3CCN(C)CC3)c2C#N)cc1 | 6.59% |
| CN1CCN(c2nc(-c3ccccc3)nc(-c3ccccc3)c2C#N)CC1 | 20.2% |
| COc1ccc(-c2nc(-c3ccccc3)nc(N3CCN(C)CC3)c2C#N)cc1 | 9.82% |
| COc1ccc(-c2nc(-c3ccccn3)nc(N3CCN(C)CC3)c2C#N)cc1 | 1.76% |
| N#Cc1c(-c2ccccc2)nc(-c2ccccc2)nc1N1CCOCC1 | -9.91% |
| COc1cccc(-c2nc(N3CCN(C)CC3)c3ccccc3n2)c1O | 10.5% |
| O=C(COC(=O)c1ccco1)Nc1ccccc1 | -8.55% |
| CC(=O)c1sc(=S)n(-c2ccccc2)c1C | 7.39% |
| O=C(Cn1cnc2c(cnn2-c2ccc(F)cc2)c1=O)N1CCN(c2ccccc2F)CC1 | 3.88% |
| O=S(=O)(c1ccc(-c2csc(-c3cccnc3)n2)cc1)N1CCOCC1 | 3.97% |
| NC(=O)NC(=O)COC(=O)c1ccccc1OCc1ccc(F)cc1 | 4.1% |
| CN(C)S(=O)(=O)c1cc(NC(=O)CN2CCCc3ccccc32)ccc1Cl | -10.6% |
| O=C(CN1CCN(S(=O)(=O)c2ccc(Cl)cc2)CC1)Nc1ccc(F)cc1F | 6.43% |
| O=C(Cc1nnc(NC(=O)Nc2ccc(Cl)cc2)s1)NCc1ccccc1 | -0.51% |
| CCOC(=O)C(=O)Nc1ccc(OCc2ccccc2)cc1 | 12.6% |

| Structure (SMILES) | inhibition |
| --- | --- |
| O=C(CCN1C(=O)C2C3C=CC(C3)C2C1=O)Nc1ccc2c(c1)OCO2 (stereo not given) | -1.34% |
| CCOCC(=O)Nc1ccc(C)c(Cl)c1 | 76.9% |
| Cc1nc(SCC(=O)Nc2ccccn2)n[nH]1 | -3.41% |
| CC(=O)OCC(=O)Nc1ccc(Br)c(C)c1 | 21.6% |
| Cc1cccc(NC(=O)CCN2C(=O)C3C4C=CC(C4)C3C2=O)c1 (stereo not given) | 3.17% |
| CCOc1ccc(NC(=O)Cc2ccccc2)cc1 | 5.27% |
| O=C(CSc1ncn[nH]1)Nc1ccc(OCc2ccccc2)cc1 | 47.3% |
| O=C(CSc1ncccn1)Nc1ccc2c(c1)CCC2 | 76% |
| CCOC(=O)c1sc(=S)n(C)c1NC(=O)c1ccc(C(C)(C)C)cc1 | 79.7% |
| Oc1ccc(-c2nc3ccccc3s2)cc1 | 59.6% |
| CCCOc1ccc(C(CC(=O)O)NC(=O)c2ccc3c(c2)OCO3)cc1 (stereo not given) | 3.69% |
| COc1ccc(-c2ocnc2C(=O)N2CCN(C(c3ccccc3)c3ccccc3)CC2)cc1 | -4.16% |
| O=C(NNC(=O)C1CCCO1)c1ccccc1Cl (stereo not given) | -7.82% |
| CCN(CC)S(=O)(=O)c1ccc(-c2nnc(SCC(=O)N3c4ccccc4CC3C)n2CC)cc1 (stereo not given) | 5% |
| CCC(CC)c1nnc(NC(=O)CCCN2C(=O)c3ccccc3C2=O)s1 | -6.94% |
| O=C(CN1CCCC1)Nc1ccc(OCc2ccccc2)cc1 | -0.61% |
| O=C(CN1CCN(c2ccccc2)CC1)Nc1ccc(OCc2ccccc2)cc1 | -8.11% |
| COc1ccc(CNC(=O)C2Cc3ccccc3CN2C(=O)c2ccco2)cc1 (stereo not given) | -0.615% |
| COCCNC(=O)c1ccc(CS(=O)(=O)c2ccc(C)cc2)o1 | -5.24% |
| COC(=O)c1ccc2nc(NC(=O)CN3C(=O)CCC3=O)sc2c1 | -25.1% |
| Cc1ccc(SCCNC(=O)c2ccc(C)c([N+](=O)[O-])c2)cc1 | -5.78% |
| Cc1ccc(C(=O)NCCSC(C)(C)C)cc1 | 2.64% |
| Cc1ccc2c(c1)-c1[nH]c(=S)ncc1CS2 | 3.39% |
| COc1ccc(-c2cc(C(F)(F)F)nc(SCC(=O)NCc3cccs3)n2)cc1OC | 0.43% |
| Cc1cc(OCC(=O)N(Cc2ccco2)C2CCS(=O)(=O)C2)ccc1Cl (stereo not given) | -8.25% |

| Structure (SMILES) | inhibition |
| --- | --- |
| O=C(COC(=O)/C=C/c1ccc(F)cc1)NCc1ccco1 | -4.03% |
| O=C(CCCn1cc([N+](=O)[O-])cn1)NC1CCCCCC1 | 5.99% |
| CS(=O)(=O)c1cccc(C(=O)NCc2ccc(F)cc2)c1 | 9.82% |
| Cc1nn(Cc2c(Cl)cccc2Cl)c(C)c1NC(=O)c1cnn2c(C(F)F)cc(-c3ccccc3)nc12 | 49.7% |
| Cc1ccc(-c2cc(C(F)F)n3ncc(C(=O)Nc4c(C)nn(Cc5c(Cl)cccc5Cl)c4C)c3n2)cc1 | 57.7% |
| COc1ccccc1NC(=O)CSC1=NCCN1 | -6.91% |
| C=CCN1CN(S(=O)(=O)c2cccs2)c2nc3ccccc3nc21 | -3.39% |
| Clc1ccccc1OCCCCn1ccnc1 | 2.53% |
| Cc1ccc(C)c(OCCCCCn2ccnc2)c1 | -10.5% |
| Cc1ccccc1OCCCCCn1ccnc1 | 5.71% |
| Cc1cccc(C(C)(C)C)c1OCCn1ccnc1 | -11% |
| COc1ccccc1NC(=O)N1CCN(CCc2ccccc2)CC1 | -2.85% |
| CC(=O)OCC1OC(OC(C)=O)C(NC(=O)c2cccnc2)C(OC(C)=O)C1OC(C)=O (stereo not given) | -0.72% |
| CCCCN(C(=O)c1cc2ccccc2o1)c1c(N)n(CC(C)C)c(=O)[nH]c1=O | 9.87% |
| COc1cccc(N=Nc2c(N)[nH]n3c(=O)c4c(nc23)CCCC4)c1 | 19.3% |
| O=c1c2c(nc3c(-c4ccccc4)c[nH]n13)CCC2 | 2.63% |
| COc1ccc(-c2c(C)[nH]n3c(=O)c(Cc4ccccc4)c(C)nc23)cc1OC | 38.6% |
| COc1ccc(-c2c(C)[nH]n3c(=O)c(Cc4ccccc4)c(C)nc23)cc1 | 70.9% |
| Cc1ccc(-c2[nH]n3c(=O)c4c(nc3c2C)CCCC4)cc1 | 5.52% |
| O=c1c2c(nc3c(-c4ccccc4)c[nH]n13)CCCC2 | 14.2% |
| Nc1[nH]n2c(=O)c3c(nc2c1N=Nc1ccccc1)CCCC3 | 79.3% |
| Cc1[nH]n2c(=O)c3c(nc2c1-c1cccc2ccccc12)CCC3 | -8.68% |
| CC(=O)Nc1ccc2c(CSc3nnc(-c4cccnc4)n3-c3ccc(C)cc3C)cc(=O)oc2c1 | -5.62% |
| Cc1ccc(CNC(=O)CSc2nc(C)cc(C)c2C#N)cc1 | -9.02% |
| C/C(=N\NC(=O)C1(C)NC(C)(C)Cc2ccccc21)c1ccccc1 (stereo not given) | 1.17% |

| Structure (SMILES) | inhibition |
| --- | --- |
| COc1ccc(C(=O)Nc2ccc(N3CCN(c4ccc(OC)cc4)CC3)c(C#N)c2)cc1 | -7.83% |
| COc1ccc(-n2c(=S)[nH]c3cc(C(=O)NCCCN4CCCC4=O)ccc3c2=O)cc1OC | -1.47% |
| CC(=O)COC(=O)CNC(=O)c1ccc(Br)cc1 | -5.11% |
| Cc1cccc(N(Cc2cc3ccccc3[nH]c2=O)C(=O)c2ccco2)c1C | 4.31% |
| COc1ccc(NC(=O)CCOc2ccccc2)c(OC)c1 | -0.51% |
| COC(=O)c1cccc(NC(=O)CCCOc2cccc(C)c2)c1 | -9.57% |
| O=C(CCCCCNC(=S)Nc1ccccc1)C[N+](=O)[O-] | -1.95% |
| Cc1[nH]n2c(=O)c3c(nc2c1-c1ccccc1)CCC3 | 3.85% |
| Cc1c(-c2ccccc2)[nH]n2c(=O)c3c(nc12)CCCC3 | 6.84% |
| CN(C)c1cc(-c2cccc([N+](=O)[O-])c2)oc(=O)c1Cl | 1.64% |
| Cc1ccc(C(=O)N[C@@H](C)CN2C3=NC[C@H](Cc4ccccc4)N3C[C@H]2Cc2ccc(O)cc2)cc1Br | 21.4% |
| Cc1ccc(C(=O)NCCN2C3=NC[C@H](Cc4ccc(O)cc4)N3C[C@H]2Cc2ccc(O)cc2)cc1Br | 13.6% |
| Cc1ccc(C(=O)NCCN2C3=NC[C@@H](Cc4ccccc4)N3C[C@H]2Cc2ccc(O)cc2)cc1Br | 40.7% |
| COc1ccc(C[C@@H]2CN3C(=NC[C@@H]3C)N2C[C@H](C)NC(=O)c2ccc(C)c(Br)c2)cc1 | 8.27% |
| Cc1cc(=O)oc(C)c1C(=O)Nc1cccc(F)c1 | -6.13% |
| CNC(=S)Nc1cccc(C(C)=O)c1 | -3.56% |
| Cc1ccc(N=C2NC(=O)/C(=C/c3cccnc3)S2)c(C)c1 | 20.4% |
| COCCCn1c(SCc2ccccc2)nc2cc(OC)c(OC)cc2c1=N | 0.99% |
| COCCCn1c(SCc2cccc(OC)c2)nc2cc(OC)c(OC)cc2c1=N | 6.91% |
| COc1cc2nc(SCc3ccc(Cl)cc3Cl)n(Cc3cccs3)c(=N)c2cc1OC | 11.9% |
| COc1cc2nc(SCc3ccc(C(F)(F)F)cc3)n(Cc3cccs3)c(=N)c2cc1OC | -5.09% |
| COc1ccc(-c2nc(Cn3c(SCc4cccc(F)c4)nc4ccncc43)c(C)o2)cc1OC | 55.2% |
| COc1ccc(-c2nc(Cn3c(SCc4ccc(F)cc4)nc4ccncc43)c(C)o2)cc1OC | 67.8% |
| COc1cc2nc(SCc3ccc(F)cc3)n(Cc3cccs3)c(=N)c2cc1OC | 8.63% |
| COCCCn1c(SCc2ccc(OC)cc2)nc2cc(OC)c(OC)cc2c1=N | 1.79% |

Source: PubChem BioAssay AID1626 (SRMLSC, 2009)
